Measurements reported in PubChem BioAssay (EPA / NIEHS).
Records with an inconclusive call do not appear. Activity calls are given as the source filed them. The calls were made as follows, unless noted: active = hit-call score of the fitted dose curve at least 0.9, where 1 is the maximum; inactive = score below 0.9.

Columns and labels:
[1] = CCTE_Shafer_MEA_dev_per_burst_interspike_interval: CCTE's Neural Network Formation Assay for Burst Interspike Interval, Shafer Lab (AID 2284044);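 also: mean spike spacing inside bursts as AUC over recordings on days 5 7 9 12; potency for a decrease of within-burst interspike interval below DMSO level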
Method in brief: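 Primary rat cortical neurons on 48-well MEA plates, exposed from day 0 through day 12, treatment renewed at DIV 5 and 9. Within-burst interspike interval recorded days 5, 7, 9, 12, well-averaged, summarised as AUC; negative fit versus DMSO.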

[2] = CCTE_Shafer_MEA_dev_burst_duration_mean: CCTE's Neural Network Formation Assay for Mean Burst Duration, Shafer Lab (AID 2284045);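 also: curve fitted for loss meaning shorter burst duration than DMSO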
Method in brief: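 Mean single-electrode burst duration (first to last spike), averaged over bursting electrodes per well, then integrated as area-under-curve across recordings at days 5, 7, 9 and 12. Rat cortical cultures on MEAs, compound present from plating, refreshed at feeds.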

[3] = CCTE_Shafer_MEA_dev_interburst_interval_mean: CCTE's Neural Network Formation Assay for Mean Interburst Interval, Shafer Lab (AID 2284046);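 also: well-mean interburst interval of bursting electrodes as AUC over four recording days; curve fitted for decrease in interburst interval relative to DMSO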
Method in brief: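 Developing rat cortical networks on 48-well MEAs receive compound from the day of plating. Burst intervals from each active electrode are averaged per well, and AUC over the recording days is fitted in the negative direction against DMSO.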

[4] = CCTE_Shafer_MEA_dev_inter_network_spike_interval_mean: CCTE's Neural Network Formation Assay for Mean Inter-network Spike Interval, Shafer Lab (AID 2284047);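 also: potency for a decrease in mean inter-network spike interval below DMSO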
Method in brief: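 Rat cortical cultures, 1.5 x 10^5 cells/well on 48-well MEA plates; continuous exposure days 0–12, medium and compound refreshed DIV 5, 9. Mean time between consecutive network-spike peaks; AUC across DIV 5/7/9/12; DMSO baseline, negative fitting direction.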

[5] = CCTE_Shafer_MEA_dev_network_spike_number: CCTE's Neural Network Formation Assay for Number of Network Spikes, Shafer Lab (AID 2284048);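 also: synchronized bursts across electrodes counted on days 5 7 9 12 and integrated as AUC; fit as a loss of signal meaning fewer network spikes than DMSO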
Method in brief: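 Number of network spikes (coordinated firing across electrodes) recorded on days 5, 7, 9 and 12 and summarised as area under the curve. Rat cortical cultures on MEA, continuous compound exposure with full medium/treatment exchange at DIV 5 and 9.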

[6] = CCTE_Shafer_MEA_dev_network_spike_peak: CCTE's Neural Network Formation Assay for Mean Number of Electrodes in Network Spike, Shafer Lab (AID 2284049);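 also: fitted for loss of signal meaning fewer electrodes in network spikes than DMSO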
Method in brief: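 Rat cortical primary culture, 1.5 x 10^5 cells/well, 48-well MEA (16 electrodes/well). Dosing day 0 through DIV 12, full media/compound exchange DIV 5, 9. AxIS adaptive spike detection; AUC over days 5/7/9/12; loss-of-signal vs DMSO.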

[7] = CCTE_Shafer_MEA_dev_spike_duration_mean: CCTE's Neural Network Formation Assay for Mean Spike Duration, Shafer Lab (AID 2284051);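 also: mean network spike duration pooled as area under curve over DIV 5 to 12 recordings; potency for a decrease in mean network spike duration versus DMSO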
Method in brief: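 Readout is the average length of network spikes, clustered firing across electrodes, summed over DIV 5, 7, 9 and 12 as area under the curve. Neurons from rat cortex developed networks on MEA plates under continuous 12-day exposure.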

[8] = CCTE_Shafer_MEA_dev_network_spike_duration_std: CCTE's Neural Network Formation Assay for Standard Deviation of Network Spike Duration, Shafer Lab (AID 2284052);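 also: hits are decreases in network spike duration SD versus DMSO vehicle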
Method in brief: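 Read-out is the trapezoidal area-under-the-curve across recordings made on days 5, 7, 9 and 12, fitted in the negative direction against DMSO baseline. Neurons were primary rat cortical cells treated from day 0, with treatment renewed at each feed.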

[9] = CCTE_Shafer_MEA_dev_per_network_spike_spike_number_mean: CCTE's Neural Network Formation Assay for Mean Number of Spikes in a Network Spike, Shafer Lab (AID 2284053);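 also: fitted as decrease in spikes per network spike relative to DMSO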
Method in brief: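 Continuous twelve-day exposure of developing rat cortical networks grown over 16 microelectrodes per well; spontaneous firing is captured at four time points, and the per-network-spike spike number is integrated over development by trapezoidal AUC.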

[10] = CCTE_Shafer_MEA_dev_per_network_spike_spike_percent: CCTE's Neural Network Formation Assay for Percent of Spikes in a Network Spike, Shafer Lab (AID 2284054)
Method in brief: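 Metric: fraction of spikes falling in a 0.05 s window at network-spike peaks. Recordings were made on days 5, 7, 9 and 12 and collapsed by trapezoidal AUC. Cultures were rat cortical neurons on MEA plates, dosed continuously from plating, re-dosed at media changes.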

[11] = UKN5_HCS_SBAD2_cell_viability: Viability Assessment in the University of Konstanz (UKN) Leist Lab Neurite Outgrowth Assay in human iPSC-derived immature Dorsal Root Ganglia Neurons (UKN5) (AID 2284056)
Method in brief: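 iPSC-derived immature peripheral neurons (SBAD2) seeded on Matrigel with CHIR99021, SU5402 and DAPT, dosed 1 h later for 24 h. Viability from Hoechst H-33342 and calcein-AM live staining, high-content imaging; bidirectional fit versus DMSO.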

[12] = CCTE_Shafer_MEA_acute_AB: CCTE's Alamar Blue Assay for Cytotoxicity in the Neural Acute Assay, Shafer Lab (AID 2284069; active = hit-call score of the fitted dose curve at least 0.9, where 1 is the maximum;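 also: active compounds lower the viability signal compared with DMSO wells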)
Method in brief: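 Metabolic activity in chemically exposed rat cortical neurons (MEA cultures, day 13/15 post-plating) measured via CellTiter Blue resazurin reduction, 544/590 nm fluorescence; fitted relative to DMSO, with signal loss indicating reduced viability.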

[13] = UKN5_HCS_SBAD2_neurite_outgrowth: University of Konstanz (UKN) Leist Lab Neurite Outgrowth Assay in human iPSC-derived immature Dorsal Root Ganglia Neurons (UKN5) (AID 2284070); details: actives raise or lower the signal
Method in brief: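 Cryopreserved SBAD2 peripheral neurons were seeded at 100.000 cells/cm2 in N2-S/KSR medium containing CHIR99021, SU5402 and DAPT, then exposed to compounds for 24 h. Neurite area from calcein-AM high-content imaging was fitted bidirectionally against DMSO.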

[14] = CCTE_Shafer_MEA_dev_AB: CCTE's Alamar Blue Assay for Cytotoxicity in the Neural Network Formation Assay, Shafer Lab (AID 2284083; active = hit-call score of the fitted dose curve at least 0.9, where 1 is the maximum;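 also: twelve days of exposure from plating with re-dosing on DIV 5 and 9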)
Method in brief: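 Fluorescent resazurin reduction serves as the viability read-out, with DMSO as negative control and baseline. Cells were primary rat cortical neurons grown on MEA plates and dosed from day 0 to day 12, treatment renewed on DIV 5 and 9.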

[15] = CCTE_Shafer_MEA_acute_LDH: CCTE's Lactate Dehydrogenase Assay for Cytotoxicity in the Neural Acute Assay, Shafer Lab (AID 2284086; active = hit-call score of the fitted dose curve at least 0.9, where 1 is the maximum;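 also: active means LDH release rises above DMSO vehicle level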)
Method in brief: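 LDH absorbance at 490 nm in medium taken right after 40-min compound exposure; rat primary cortical neuron networks on MEA plates, days post-plating 13 or 15. Increase over DMSO baseline scored as cytotoxicity.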

[16] = CCTE_Shafer_MEA_dev_mutual_information_norm: CCTE's Neural Network Formation Assay for Mutual Information Normalization, Shafer Lab (AID 2284091);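 also: mutual information between electrodes summarised as area under curve across four recording days; potency is for a decrease in mutual information relative to DMSO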
Method in brief: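 Shared information across electrodes, tracked on days 5, 7, 9 and 12 of network development and collapsed as trapezoidal area under the curve. Rat cortical cultures were treated continuously from plating, with treatment renewed at feeds on DIV 5 and 9; DMSO baseline, negative-direction fit.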

[17] = CCTE_Shafer_MEA_dev_correlation_coefficient_mean: CCTE's Neural Network Formation Assay for Mean Correlation Coefficient, Shafer Lab (AID 2284093);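 also: well mean pairwise spike train correlation integrated as AUC over recording days 5 to 12; potency fitted for loss of correlation relative to DMSO vehicle wells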
Method in brief: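 Read-out: well-mean correlation coefficient of spike trains between electrode pairs, collapsed over four recording days as trapezoidal area-under-the-curve. Developing rat cortical neuron networks grown on MEAs received test chemical continuously from plating.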

[18] = UKN2_HCS_IMR90_neural_migration: University of Konstanz (UKN) Leist Lab Neural Crest Cell Migration Assay in human induced IMR90 Pluripotent Stem Cells (UKN2) (AID 2284204); details: actives raise or lower the signal
Method in brief: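 High-content imaging of calcein-AM and Hoechst stained cells quantifies migration into a stopper-defined gap after 24 h compound exposure. Neural crest cells from IMR90 iPSC migrated 24 h in EGF/FGF N2-S medium before dosing; DMSO baseline.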

[19] = UKN4_HCS_LUHMES_neurite_outgrowth: University of Konstanz (UKN) Leist Lab Neurite Outgrowth Assay in human LUHMES cells (UKN4) (AID 2284206); details: actives raise or lower the signal
Method in brief: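 Read-out: calcein-AM neurite area by high-content fluorescence imaging, with Hoechst H-33342 viability counterstain, after 24 h chemical exposure of day-2 differentiated LUHMES cells. Activity fitted bidirectionally against DMSO baseline.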

[20] = IUF_NPC1b_proliferation_BrdU_72hr: Leibniz Research Institute for Environmental Medicine (IUF) 72-hour Neural Progenitor Cell Bromodeoxyuridine (BrdU) Proliferation Assay (NPC1b) (AID 2284207)
Method in brief: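 Human fetal cortex-derived (GW 16-19) neural progenitor spheres, 0.25-0.35 mm, one per well in EGF/FGF proliferation medium, exposed to compound for 72 h at 37C, pH 7.2-7.6. BrdU incorporation over the final 16 h read by luminescence ELISA, relative to DMSO.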

[21] = IUF_NPC1a_proliferation_area_72hr: Leibniz Research Institute for Environmental Medicine (IUF) 72-hour Neural Progenitor Cell Proliferation Area Assay (NPC1a) (AID 2284208)
Method in brief: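 Single 0.25–0.35 mm human fetal neural progenitor spheres in proliferation medium with EGF and FGF, exposed 72 h from plating without renewal at 37C, pH 7.2-7.6. Sphere area growth measured by automated phase-contrast imaging, relative to DMSO.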

[22] = IUF_NPC1_viability_72hr: Viability Assessment at 72 hours in the Leibniz Research Institute for Environmental Medicine (IUF) Neural Progenitor Cell Proliferation Assay (NPC1) (AID 2284209)
Method in brief: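 Alamar blue fluorescence (RFU) after 72 h exposure, normalized to DMSO baseline. hNPC spheres from GW 16-19 fetal cortex, single sphere per well in growth-factor medium; no compound renewal.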

[23] = CCTE_Mundy_HCI_Cortical_Synap_Neur_Matur_NeuriteSpotCountPerNeuriteLength: CCTE's Synaptogenesis and Neurite Maturation Assay in rat cortical cells for Neurite Spot Count per Neurite Length, Mundy Lab (AID 2284210)
Method in brief: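 Synaptophysin spots per unit neurite length, measured by automated imaging of MAP2/synaptophysin/Hoechst-stained neurons. Cultures from rat cortex received chemical at DIV 7 with media change through DIV 12; glial growth arrested by AraC at DIV 5; DMSO baseline.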

[24] = CCTE_Mundy_HCI_Cortical_Synap_Neur_Matur_BPCount: CCTE's Synaptogenesis and Neurite Maturation Assay in rat cortical cells for Branch Point Count, Mundy Lab (AID 2284211)
Method in brief: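 In this multiplexed morphology assay, cortical cells from rat receive chemicals at DIV 7 and are fixed at DIV 12, then immunostained and imaged; branch points are counted, with DMSO as baseline.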

For `[Cd+2].[Cl-].[Cl-]`, the AC50 [1] was 630 nM (active), the AC50 [2] was 387 nM (active) and the AC50 [3] was 460 nM (active). The AC50 [4] was 14 nM (active), the AC50 [5] was 299 nM (active) and the AC50 [6] was 208 nM (active). For the same compound, the AC50 [7] was 119 nM (active), the AC50 [8] was 23.9 nM (active) and the AC50 [9] was 260 nM (active). For the same compound, the AC50 [10] was 585 nM (active), the AC50 [11] was 50000 nM (active) and the outcome [12] was “inactive”. For the same compound, the AC50 [13] was 50000 nM (active), the AC50 [14] was 1210 nM (active) and the outcome [15] was “inactive”. The AC50 [16] was 178 nM (active), the AC50 [17] was 609 nM (active) and the AC50 [18] was 880 nM (active). For the same compound, the AC50 [19] was 6250 nM (active), the AC50 [20] was 6450 nM (active) and the outcome [21] was “inactive”. For the same compound, the outcome [22] was “inactive”, the outcome [23] was “inactive” and the AC50 [24] was 1380 nM (active).
